Laboratory results: PubChem BioAssay (NCI)
About 79,000 compounds went through this panel and 15% of them were active in at least one assay; those are over-represented in the sample as a whole. Calls of active or inactive are those of the source. Cut-off read from the data, not from the text of the source: active = growth inhibition above about 70%; inactive = the rest.

Tests used:
[1] = NCI Yeast Anticancer Drug Screen. Data for the rad52 strain (AID 147);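 note: 0% = growth of vehicle-treated control cultures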; details: S. cerevisiae rad52 mutant growth inhibition, stronger effect = higher value
In short: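 Read-out: growth inhibition versus vehicle-treated controls. Cells were a DNA repair-deficient yeast strain treated with compounds.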

[2] = NCI Yeast Anticancer Drug Screen. Data for the wt1 strain (AID 149);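 note: 0% = growth of vehicle-treated wt1 cultures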; details: S. cerevisiae wt1 strain (SPY 50644) growth inhibition, stronger effect = higher value
In short: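 Growth inhibition read against vehicle controls after compound exposure of the wt1 yeast strain.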

[3] = NCI Yeast Anticancer Drug Screen. Data for the rad50EPP+ strain (AID 151);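 note: 0% = growth of vehicle-treated control cultures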; details: S. cerevisiae rad50 mutant strain, stronger effect = higher value
In short: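 Growth inhibition read against vehicle controls in rad50EPP+ yeast, a strain altered in DNA damage repair, after compound exposure.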

[4] = NCI Yeast Anticancer Drug Screen. Data for the mgt1 strain (AID 153); details: S. cerevisiae mgt1 mutant growth inhibition, stronger effect = higher value
In short: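 mgt1 yeast grown with test compound; read-out is growth inhibition versus vehicle-treated cultures.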

[5] = NCI Yeast Anticancer Drug Screen. Data for the rad50 strain (AID 155);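 note: 0% = growth of vehicle-only cultures of the same strain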; details: S. cerevisiae rad50 strain growth inhibition, stronger effect = higher value
In short: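 Readout: growth inhibition relative to vehicle-treated cultures. Compound exposure was carried out in a genetically defined yeast strain deficient in DNA damage repair.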

[6] = NCI Yeast Anticancer Drug Screen. Data for the mec2-1 strain (AID 157); details: S. cerevisiae mec2-1 strain, stronger effect = higher value
In short: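 Yeast mec2-1 mutant treated with compound. Readout: growth inhibition vs vehicle controls.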

[7] = NCI Yeast Anticancer Drug Screen. Data for the rad14 strain (AID 159);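 note: 0% = growth of vehicle-treated control cultures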; details: S. cerevisiae rad14 strain growth inhibition, stronger effect = higher value
In short: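 Growth inhibition vs vehicle controls; genetically altered yeast strain (DNA damage repair defect) treated with test compounds.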

[8] = NCI Yeast Anticancer Drug Screen. Data for the sgs1 mgt1 strain (AID 161);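 note: 0% = growth of cultures given vehicle only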; details: S. cerevisiae sgs1 mgt1 strain, stronger effect = higher value
In short: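 Read-out: growth inhibition vs vehicle controls. Cells: mutant yeast strain deficient in DNA damage repair.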

[9] = NCI Yeast Anticancer Drug Screen. Data for the CLN2oe strain (AID 163);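 note: 0% = growth of vehicle-only control cultures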; details: S. cerevisiae CLN2oe strain, stronger effect = higher value
In short: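 Read-out: yeast growth inhibition, expressed relative to vehicle-only controls. The strain bears an engineered cell-cycle alteration.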

[10] = NCI Yeast Anticancer Drug Screen. Data for the cln2 rad14 strain (AID 165);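 note: 0% = growth equal to vehicle treated cultures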; details: S. cerevisiae cln2 rad14 strain, stronger effect = higher value
In short: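 cln2 rad14 yeast strain; compound exposure; growth inhibition read vs vehicle controls.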

[11] = NCI Yeast Anticancer Drug Screen. Data for the mlh1 strain (AID 171);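 note: 0% = growth of vehicle-treated control cultures of the same strain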; details: S. cerevisiae mlh1 strain growth inhibition, stronger effect = higher value
In short: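 Read-out: growth inhibition versus vehicle controls. Strain: engineered yeast with a defined DNA repair or cell cycle defect, compound-treated.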

[12] = NCI Yeast Anticancer Drug Screen. Data for the mlh1 rad18 strain (AID 175); details: S. cerevisiae mlh1 rad18 strain growth inhibition, stronger effect = higher value
In short: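 Yeast w/ defined DNA-repair lesions; compound exposure; growth vs vehicle controls → % inhibition.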

[13] = NCI Yeast Anticancer Drug Screen. Data for the rad18 strain (AID 177); details: S. cerevisiae rad18 mutant growth inhibition, stronger effect = higher value
In short: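 Readout: growth inhibition vs vehicle controls. Cells: genetically altered yeast strain, DNA repair defect.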

[14] = NCI Yeast Anticancer Drug Screen. Data for the bub3 strain (AID 167); details: S. cerevisiae bub3 mutant strain, stronger effect = higher value
In short: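 Readout: yeast growth inhibition, expressed relative to vehicle-only wells. The test organism is a mutant strain from a panel with lesions in DNA repair or checkpoint genes.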

[15] = NCI Yeast Anticancer Drug Screen. Data for the wt2 strain (AID 169);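 note: 0% = growth of vehicle-treated yeast cultures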; details: S. cerevisiae wt2 strain growth inhibition, stronger effect = higher value
In short: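 Read-out: growth inhibition versus vehicle-treated control cultures after compound exposure of the yeast strain.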

[16] = NCI Yeast Anticancer Drug Screen. Data for the sgs1 strain (AID 173);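 note: 0% = growth of vehicle-only control cultures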; details: S. cerevisiae sgs1 mutant, stronger effect = higher value
In short: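 Read-out: yeast growth inhibition relative to vehicle controls, following compound exposure of a strain with a defined DNA repair/cell cycle alteration.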

[17] = at 5.0 µM (retest, dose inferred, filed as 0.5)
[18] = at 50.0 µM (retest, dose inferred, filed as 5.0)

Measured: growth inhibition

COC(=O)C1=C(C(=O)OC)SC2(S1)C(C(=O)OC)=C(C(=O)OC)Sc1c2ssc1=O
inactive: [1]; at 1.2 µM 55% | [2]; at 1.2 µM 27% | [2]; at 3.7 µM 26% | [2]; at 11.0 µM 66% | [3]; at 1.2 µM 9% | [3]; at 3.7 µM 8% | [3]; at 11.0 µM 30% | [3]; at 33.0 µM 56% | [3]; at 100.0 µM 54% | [4]; at 1.2 µM 44% | [4]; at 3.7 µM 51% | [5]; at 1.2 µM 46% | [5]; [17] 13% | [6]; at 1.2 µM 16% | [6]; at 3.7 µM 17% | [6]; [17] 17% | [7]; at 1.2 µM 27% | [7]; at 3.7 µM 30% | [8]; [17] 26% | [9]; at 1.2 µM 14% | [9]; at 3.7 µM 26% | [11]; at 1.2 µM 44% | [11]; at 3.7 µM 51% | [12]; [17] 26% | [13]; at 1.2 µM 30% | [13]; at 3.7 µM 55%
active: [1]; at 3.7 µM 72% | [1]; at 11.0 µM 93% | [1]; at 33.0 µM 98% | [1]; at 100.0 µM 89% | [2]; at 33.0 µM 99% | [2]; at 100.0 µM 94% | [4]; at 11.0 µM 88% | [4]; at 33.0 µM 99% | [4]; at 100.0 µM 92% | [5]; at 3.7 µM 73% | [5]; at 11.0 µM 93% | [5]; at 33.0 µM 98% | [5]; [18] 95% | [5]; at 50.0 µM 82.2% | [5]; at 100.0 µM 91% | [6]; at 11.0 µM 85% | [6]; at 33.0 µM 98% | [6]; [18] 95% | [6]; at 50.0 µM 86.2% | [6]; at 100.0 µM 88% | [7]; at 11.0 µM 80% | [7]; at 33.0 µM 99% | [7]; at 100.0 µM 92% | [8]; [18] 95% | [8]; at 50.0 µM 84.1% | [9]; at 11.0 µM 91% | [9]; at 33.0 µM 98% | [9]; at 100.0 µM 91% | [10]; [17] 70% | [10]; [18] 95% | [10]; at 50.0 µM 86.2% | [11]; at 11.0 µM 88% | [11]; at 33.0 µM 99% | [11]; at 100.0 µM 92% | [12]; [18] 96% | [12]; at 50.0 µM 86.8% | [13]; at 11.0 µM 91% | [13]; at 33.0 µM 95% | [13]; at 100.0 µM 90%

C[C@]12CCC(=O)C=C1CC[C@@H]1C2CC[C@@]2(C)C1CC[C@@H]2OC(=O)C12OC1CCC2=O (stereo partly drawn)
inactive: [1]; at 1.2 µM 0% | [1]; at 3.7 µM 23% | [1]; at 11.0 µM 37% | [2]; at 1.2 µM -2% | [2]; at 3.7 µM -9% | [2]; at 11.0 µM 8% | [2]; at 33.0 µM 66% | [3]; at 1.2 µM 9% | [3]; at 3.7 µM 25% | [3]; at 11.0 µM 69% | [4]; at 1.2 µM -8% | [4]; at 3.7 µM -11% | [4]; at 11.0 µM 27% | [5]; at 1.2 µM -15% | [5]; at 3.7 µM -4% | [5]; [17] -16% | [5]; at 11.0 µM 29% | [6]; at 1.2 µM 5% | [6]; at 3.7 µM 14% | [6]; [17] 6% | [6]; at 11.0 µM 33% | [7]; at 1.2 µM -9% | [7]; at 3.7 µM -11% | [7]; at 11.0 µM 5% | [8]; [17] 8% | [10]; [17] 39% | [10]; [18] 67% | [10]; at 50.0 µM 65.1% | [14]; at 1.2 µM 1% | [14]; at 3.7 µM 23% | [14]; [17] 27% | [14]; at 11.0 µM 45% | [15]; at 1.2 µM -3% | [15]; at 3.7 µM 9% | [15]; at 11.0 µM 36% | [11]; at 1.2 µM 19% | [11]; at 3.7 µM 17% | [11]; at 11.0 µM 51% | [16]; at 1.2 µM 18% | [16]; at 3.7 µM 24% | [16]; at 11.0 µM 57% | [12]; [17] -21% | [13]; at 1.2 µM 9% | [13]; at 3.7 µM 14% | [13]; at 11.0 µM 39%
active: [1]; at 33.0 µM 83% | [1]; at 100.0 µM 96% | [2]; at 100.0 µM 96% | [3]; at 33.0 µM 94% | [3]; at 100.0 µM 97% | [4]; at 33.0 µM 92% | [4]; at 100.0 µM 97% | [5]; at 33.0 µM 79% | [5]; [18] 87% | [5]; at 50.0 µM 86.2% | [5]; at 100.0 µM 95% | [6]; at 33.0 µM 90% | [6]; [18] 86% | [6]; at 50.0 µM 88.8% | [6]; at 100.0 µM 97% | [7]; at 33.0 µM 75% | [7]; at 100.0 µM 96% | [8]; [18] 93% | [8]; at 50.0 µM 88.7% | [14]; at 33.0 µM 79% | [14]; [18] 96% | [14]; at 50.0 µM 84.5% | [14]; at 100.0 µM 96% | [15]; at 33.0 µM 91% | [15]; at 100.0 µM 96% | [11]; at 33.0 µM 94% | [11]; at 100.0 µM 97% | [16]; at 33.0 µM 95% | [16]; at 100.0 µM 96% | [12]; [18] 92% | [12]; at 50.0 µM 85.4% | [13]; at 33.0 µM 83% | [13]; at 100.0 µM 97%
